Assay outcomes: PubChem BioAssay, National Center for Advancing Translational Sciences (NCATS)
Only some compounds are listed: those with a hit (about 10% of all), similar ones and a draw of the others.
Sfp PPTase inh – blocks B. subtilis Sfp PPTase activity; Q9F4F7; Biochemical Sfp PPTase activity, qHTS; Potency, µM, actives largely listed as inhibitors; actives 3.5% (n = 310,000); AID 1490;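 further: the enzyme is Sfp with the accession as filed and its product quenches rhodamine fluorescence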
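Fluorescence-quenching assay: 15 nM Sfp-PPTase preincubated 15 min at room temperature with compound, then 5 uM rhodamine-CoA and 12.5 uM BHQ-2-labelled YbbR peptide added. Fluorescence (ex 525/em 598 nm) read at start and after 30 min; difference gives rate.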
CCT modulator – cytosolic chaperonin activity modulation; purified chaperonin ATPase assay, HTRF ADP detection, 30 min; actives 0.3% (n = 360,000); AID 651819; activity change, % (concentration not given with the values), hits read low; in the data active means activity change below about -30%
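Nucleotide hydrolysis assay: TRiC at 20–40 nM final (set by batch activity) with 10 uM ATP, 30 min at 37 °C, in presence of 76 uM compound. Detection by competitive ADP HTRF, 30 min ambient.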
G9a block – G9a (human) methyltransferase inhibition | Q96KQ7 | G9a H3K9 monomethylation, AlphaScreen, 2 h | actives 8.8% (n = 350,000) | Potency, µM (highest dose often 102 µM), usual class: inhibitors; further: nearly all actives have a fitted effect of over 75% in size
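Signal arises when biotinylated H3K9 peptide, once monomethylated, bridges streptavidin donor and antibody-captured acceptor beads. Enzyme at 20 nM was preincubated 15 min with test compounds; peptide 500 nM and SAM 20 uM then reacted for 2 h.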
Mm-Cpn inhibitor – inhibitors of Methanococcus maripaludis chaperonin TRiC (MmCpn); purified Mm-Cpn ATPase, ADP Transcreener TR-FRET; Potency, µM (series often up to 76.9 µM), most hits filed as inhibitors; actives 0.031% (n = 330,000); further: nearly all actives have a fitted effect of over 80% in size
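Measured: ADP formation by purified Mm-CPN. Conditions: 25 nM protein, 10 uM ATP, Tris pH 7.4 with Mg2+, K+ and DTT, 37°C for 30 min. Detection: Transcreener HTRF after 30 min at room temperature.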
PLK1 PBD block – PLK1 (human) polo-box domain binding inhibition; P53350; Plk1 PBD binding of FITC phosphopeptide, fluorescence polarization; Potency, µM, hits mostly inhibitors; actives 2.8% (n = 360,000); further: series mostly up to about 57 µM; nearly all actives have a fitted effect of over 65% in size
VDR inh – vitamin D3 receptor (human) inhibition; P11473; VDR-SRC2-3 peptide fluorescence polarization, 2 h; Potency, µM, usual class: inhibitors; actives 0.93% (n = 400,000)
Target sequence (P11473 whole entry, looked up): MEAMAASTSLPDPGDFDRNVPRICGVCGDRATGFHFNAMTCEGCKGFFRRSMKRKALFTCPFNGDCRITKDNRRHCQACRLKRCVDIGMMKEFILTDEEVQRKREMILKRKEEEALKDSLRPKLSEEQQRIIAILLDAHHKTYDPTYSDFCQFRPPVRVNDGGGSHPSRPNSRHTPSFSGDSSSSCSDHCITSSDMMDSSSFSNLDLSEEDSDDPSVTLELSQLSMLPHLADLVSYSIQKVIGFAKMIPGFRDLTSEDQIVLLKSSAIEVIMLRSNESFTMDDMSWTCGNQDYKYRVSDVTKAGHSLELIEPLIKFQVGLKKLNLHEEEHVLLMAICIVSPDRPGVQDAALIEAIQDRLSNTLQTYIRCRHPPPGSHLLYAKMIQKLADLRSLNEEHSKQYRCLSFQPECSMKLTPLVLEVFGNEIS
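Two reagent solutions held at 4 deg C in the dark were dispensed, compounds pinned at 23 nl, and the mixture incubated 2 h at room temperature. Read-out: fluorescence polarization of VDR–SRC2-3 peptide binding.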
Numbers stand for hits; [ ] = another dose, or the depositor's remark. Unless noted, the call rests on the fitted dose curve; in most records, active means well fitted curve in the direction sought with a large enough effect; inconclusive means small, poorly fitted or top-dose-only effect, or another doubt; inactive means no such curve, though single readings can be large; an effect the other way counts as inactive or inconclusive.

`CCOc1ccc2[nH]c(=O)c(CN(CCO)C(c3nnnn3C3CCCCC3)C(C)C)cc2c1` (stereo unspecified) gave Sfp PPTase inh 89.1µM, CCT modulator inactive, G9a block inconclusive, Mm-Cpn inhibitor inactive, PLK1 PBD block inactive and VDR inh inactive.
`CC(C)CCN=Cc1c(O)n(-c2ccccc2)c(=O)c2ccccc12` gave Sfp PPTase inh 56µM, CCT modulator inactive, G9a block inactive, Mm-Cpn inhibitor inactive, PLK1 PBD block inactive and VDR inh inactive.
COC(=O)c1cc2sccc2n1Cc1nc(-c2cccc(Br)c2)oc1C was read as G9a block inconclusive and VDR inh inactive.
For CCc1ccc(OCC(=O)O/N=C(\N)c2ccccn2)cc1 the results were Sfp PPTase inh inactive, CCT modulator inactive, G9a block inconclusive, Mm-Cpn inhibitor inactive, PLK1 PBD block inactive and VDR inh inactive.
Screening COC(=O)c1cccc(NC(=O)c2ccco2)c1 returned Sfp PPTase inh inactive, CCT modulator inactive, G9a block inactive, Mm-Cpn inhibitor inactive, PLK1 PBD block inactive and VDR inh inactive.
Cc1ccc(O)c(NC(=O)c2cc([N+](=O)[O-])ccc2Cl)c1 was read as Sfp PPTase inh inconclusive, CCT modulator inactive, G9a block inconclusive, Mm-Cpn inhibitor inactive, PLK1 PBD block inactive and VDR inh inactive.
Screening Cn1cc(Cl)c(-c2n[nH]c(=S)n2-c2ccccc2)n1 returned Sfp PPTase inh inactive, CCT modulator inactive, G9a block 8.91µM, Mm-Cpn inhibitor inactive, PLK1 PBD block inactive and VDR inh inactive.
Cc1noc(C)c1C(=O)N1CCC2(CC1)CCN(c1ccccn1)CC2 was read as Sfp PPTase inh inactive, G9a block inactive[12.7 µM] and VDR inh inactive.
`S=c1[nH]nc(CCCc2n[nH]c(=S)o2)o1` gave Sfp PPTase inh inconclusive, CCT modulator inactive, Mm-Cpn inhibitor inactive, PLK1 PBD block 21.2µM and VDR inh inactive.
Screening O=C1Nc2cc(C(=O)NCCCN3CCCC3)ccc2S/C1=C/c1ccccc1F returned Sfp PPTase inh inactive, CCT modulator inactive, G9a block 14µM, Mm-Cpn inhibitor inactive, PLK1 PBD block inactive and VDR inh inactive.
COc1ccc(N2C(=S)NC3N2C(=S)NC3(C)c2ccccc2)cc1 (stereo unspecified) was read as Sfp PPTase inh inconclusive, CCT modulator inactive, G9a block 28.2µM, Mm-Cpn inhibitor inactive, PLK1 PBD block inactive and VDR inh inactive.
`Cn1c(-c2sc3cc(C(F)(F)F)cnc3c2-c2cccs2)n[nH]c1=S` gave Sfp PPTase inh inactive, CCT modulator inactive, G9a block 3.98µM, Mm-Cpn inhibitor inactive, PLK1 PBD block inactive and VDR inh inactive.
CC1(C)Cc2cccc(Oc3cc(NN4CCCCC4)c([N+](=O)[O-])cc3[N+](=O)[O-])c2O1 was read as Sfp PPTase inh inactive, CCT modulator inactive, G9a block 35µM, Mm-Cpn inhibitor inactive, PLK1 PBD block inactive and VDR inh inactive.
For Cc1cc(-c2n[nH]c(=S)n2Cc2ccco2)nn1C the results were Sfp PPTase inh inactive, CCT modulator inactive, G9a block 8.9µM, Mm-Cpn inhibitor inactive, PLK1 PBD block inactive and VDR inh inconclusive.
`Cc1cc2c(SCC(=O)Nc3ccccc3O)ncnc2s1` gave CCT modulator inactive, PLK1 PBD block 30µM and VDR inh inactive.
CCc1cc(C(=O)Nc2sc(C)c(CC)c2C#N)no1 was read as G9a block 2.5µM and VDR inh 79µM.
Screening COc1cc(OC)c(-c2cc(C(=O)NCc3ccc(F)cc3)c3c(-c4ccccc4)[nH]nc3n2)cc1OC returned G9a block inactive and VDR inh inactive.
CC1CCc2c(nc3nc[nH]n3c2=O)C1 (stereo unspecified) was read as Sfp PPTase inh inactive, CCT modulator inactive, G9a block inactive, Mm-Cpn inhibitor inactive, PLK1 PBD block inactive and VDR inh inactive.
NC(=O)c1ccccc1NC(=O)C1CCCO1 (stereo unspecified) was read as Sfp PPTase inh inactive, CCT modulator inactive, G9a block inactive, Mm-Cpn inhibitor inactive, PLK1 PBD block inactive and VDR inh inactive.
For Cc1sc(NC(=O)/C=C/c2ccco2)c(C(=O)OC(C)C)c1C the results were Sfp PPTase inh 32µM, CCT modulator inactive, G9a block inconclusive, Mm-Cpn inhibitor inactive, PLK1 PBD block inactive and VDR inh inactive.
Screening CC1CC(C)CN(CCCNC(=O)c2ccc3c(c2)NC(=O)CS3)C1 (stereo unspecified) returned Sfp PPTase inh inactive, CCT modulator inactive, G9a block inactive, Mm-Cpn inhibitor inactive, PLK1 PBD block 30µM and VDR inh inactive.
Screening COCc1cc(=O)n2c(-c3ccccc3OC)n[nH]c2n1 returned Sfp PPTase inh inactive, CCT modulator inactive, G9a block 3.2µM, Mm-Cpn inhibitor inactive, PLK1 PBD block inactive and VDR inh inactive.
Screening c1cc2c(cc1C1CCCCC1)c1c3n2CCN[C@H]3CCC1 returned Sfp PPTase inh 5.6µM and VDR inh inactive.
For Cc1cc(NC(=O)C(C)C)ncc1NC(=O)c1cccc(F)c1 the results were Sfp PPTase inh inactive, CCT modulator inactive, G9a block inactive, Mm-Cpn inhibitor inactive, PLK1 PBD block inactive and VDR inh inactive.
Screening O=c1nc(Nc2ccccc2)sc2ccc([N+](=O)[O-])cc12 returned Sfp PPTase inh inactive, CCT modulator inactive, G9a block inactive, Mm-Cpn inhibitor inactive, PLK1 PBD block inactive and VDR inh inactive.
Screening C[C@@H]1CN2[C@H](c3ccc(Br)cc3)[C@H](C)CC[C@H]2C(=O)O1 returned Sfp PPTase inh inactive.
For COc1ccc(Cl)cc1NC(=O)CSC1=Nc2ccccc2C2=NC(CC(=O)NCc3ccc4c(c3)OCO4)C(=O)N12 (stereo unspecified) the results were G9a block inactive and VDR inh inactive.
Cc1ccc(Nc2nc3ccccc3c3nnc(C)n23)c(C)c1 was read as G9a block inactive and VDR inh inactive.
Screening O=C(CSc1nc2c(c(=O)n1-c1ccccc1)SCC2)N1CCOCC1 returned Sfp PPTase inh inactive, CCT modulator inactive, G9a block inactive, Mm-Cpn inhibitor inactive, PLK1 PBD block inactive and VDR inh inactive.
O=C(NCc1ccc2c(c1)OCO2)C(C(=O)c1ccccc1)n1cc(Cl)ccc1=O (stereo unspecified) was read as Sfp PPTase inh inactive, CCT modulator inactive, G9a block 50.1µM, Mm-Cpn inhibitor inactive, PLK1 PBD block inactive and VDR inh inactive.
`CCn1cc(C(=O)Nc2ccccc2C(=O)OC)c(=O)c2ccc(C)nc21` gave Sfp PPTase inh inactive, G9a block inactive and Mm-Cpn inhibitor inactive.
Screening CCc1ccc(-n2c(SCc3cccc(F)c3)nc3[nH]ncc3c2=O)cc1 returned G9a block inactive and VDR inh inactive.
